Assay [1] addresses RAC-alpha serine/threonine-protein kinase (Homo sapiens) (UniProt P31749). The conditions noted are these: at 1 µM.
Assay [2] shares this target. The conditions noted are these: at 10 µM.

In general, residual activity refers to the signal under treatment as a percentage of the control signal.

Chain of RAC-alpha serine/threonine-protein kinase (Homo sapiens) (P31749 whole entry): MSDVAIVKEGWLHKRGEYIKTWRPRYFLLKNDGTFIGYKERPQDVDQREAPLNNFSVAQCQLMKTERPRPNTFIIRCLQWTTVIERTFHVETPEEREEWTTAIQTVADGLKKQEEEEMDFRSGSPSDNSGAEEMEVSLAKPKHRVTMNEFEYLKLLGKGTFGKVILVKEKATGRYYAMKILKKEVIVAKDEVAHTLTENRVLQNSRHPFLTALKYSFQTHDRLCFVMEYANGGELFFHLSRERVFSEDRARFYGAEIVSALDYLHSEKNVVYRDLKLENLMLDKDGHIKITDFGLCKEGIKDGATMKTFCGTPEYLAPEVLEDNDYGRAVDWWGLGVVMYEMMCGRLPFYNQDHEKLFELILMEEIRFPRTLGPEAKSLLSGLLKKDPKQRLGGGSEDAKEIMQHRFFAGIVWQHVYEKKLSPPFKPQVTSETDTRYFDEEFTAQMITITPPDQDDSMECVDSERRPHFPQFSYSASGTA

In the case of `COc1ccc(Cl)cc1NC(=O)Nc1cc(C)nc2ccccc12`, the residual activity was 95% in assay [1] and 94% in assay [2].

On to `COc1ccc(CNC(=O)Nc2ncc([N+](=O)[O-])s2)cc1`, for which the residual activity in assay [1] was 116%; in assay [2], 106%.

For the compound `CC#CC(=O)Nc1cc2c(Nc3ccc(F)c(Cl)c3)ncnc2cn1`, the residual activity in assay [1] amounted to 101%; in assay [2], 107%.

These data come from ChEMBL document CHEMBL2218924, “A broad activity screen in support of a chemogenomic map for kinase signalling research and drug discovery” (Biochem J, 2013).
